Inconclusive results are not listed. Calls of active or inactive are those of the source. Calls come from the whole dose curve; as a rule, active = well fitted curve in the direction sought with a large enough effect; inconclusive = small, poorly fitted or top-dose-only effect, or another doubt; inactive = no such curve, though single readings can be large; an effect the other way counts as inactive or inconclusive.
Key:
[1] = Quantitative High-Throughput drug screen in 47 multiple myeloma cell lines against the NCATS MIPE library collection: KHM11_PLB cell viability assay (AID 1918962); note: nearly all actives have a fitted effect of over 35% in size
How it was run: (§1)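 qHTS of the MIPE 4.0 collection: 500 myeloma cells/well, 48 h drug exposure at 37C in 5% CO2, then CellTiter-Glo for 5 min at room temperature before luminescence reading.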

[2] = Quantitative High-Throughput drug screen in 47 multiple myeloma cell lines against the NCATS MIPE library collection: JIM3_ECACC cell viability assay (AID 1918963; note: nearly all actives have a fitted effect of over 35% in size)
How it was run: as §1

[3] = Quantitative High-Throughput drug screen in 47 multiple myeloma cell lines against the NCATS MIPE library collection: JIM1_ECACC cell viability assay (AID 1918964)
How it was run: (§2)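 Viability readout: CellTiter-Glo luminescence following 5 min room-temperature incubation with reagent. Prior exposure: 48 h, 37C, humidified 5% CO2, 500 cells per well.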

[4] = Quantitative High-Throughput drug screen in 47 multiple myeloma cell lines against the NCATS MIPE library collection: JJN3_DSMZ cell viability assay (AID 1918966; note: nearly all actives have a fitted effect of over 50% in size)
How it was run: as §2

[5] = Quantitative High-Throughput drug screen in 47 multiple myeloma cell lines against the NCATS MIPE library collection: H1112_PLB cell viability assay (AID 1918967; note: nearly all actives have a fitted effect of over 30% in size)
How it was run: as §2

[6] = Quantitative High-Throughput drug screen in 47 multiple myeloma cell lines against the NCATS MIPE library collection: Karpas25_ECACC cell viability assay (AID 1918968; note: nearly all actives have a fitted effect of over 35% in size)
How it was run: as §2

[7] = Quantitative High-Throughput drug screen in 47 multiple myeloma cell lines against the NCATS MIPE library collection: KMS27_JCRB cell viability assay (AID 1918970); note: nearly all actives have a fitted effect of over 30% in size
How it was run: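 Luminescent ATP read-out (CellTiter-Glo, 5 min at room temperature) after 48 h compound exposure of 500 KMS27_JCRB cells per well; DMSO wells define full viability and media-only wells zero.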

[8] = Quantitative High-Throughput drug screen in 47 multiple myeloma cell lines against the NCATS MIPE library collection: KMS12BM_JCRB cell viability assay (AID 1918971); note: nearly all actives have a fitted effect of over 35% in size
How it was run: (§3)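 Myeloma cell lines, 500 cells per well, exposed to MIPE 4.0 library compounds for 48 h at 37C, 5% CO2. Viability from ATP by CellTiter-Glo luminescence; normalised to DMSO (100%) and media-only (0%) wells.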

[9] = Quantitative High-Throughput drug screen in 47 multiple myeloma cell lines against the NCATS MIPE library collection: KMS12PE_JCRB cell viability assay (AID 1918972); note: nearly all actives have a fitted effect of over 30% in size
How it was run: (§4)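 Luminescent ATP measurement with CellTiter-Glo gives viability, scaled between DMSO-only wells (100%) and media-only wells (0%). Cells, 500 per well, faced library compounds for 48 hours at 37C.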

[10] = Quantitative High-Throughput drug screen in 47 multiple myeloma cell lines against the NCATS MIPE library collection: KMS20_JCRB cell viability assay (AID 1918973); note: nearly all actives have a fitted effect of over 45% in size
How it was run: as §2

[11] = Quantitative High-Throughput drug screen in 47 multiple myeloma cell lines against the NCATS MIPE library collection: NCIH929_DSMZ cell viability assay (AID 1918978); note: nearly all actives have a fitted effect of over 35% in size
How it was run: (§5)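 qHTS format: cells plated (500/well), pin-dosed with MIPE 4.0 compounds, kept 48 h at 37 °C. Readout was CellTiter-Glo luminescence, median RLU.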

[12] = Quantitative High-Throughput drug screen in 47 multiple myeloma cell lines against the NCATS MIPE library collection: OCIMY1_PLB cell viability assay (AID 1918979); note: nearly all actives have a fitted effect of over 35% in size
How it was run: as §5

[13] = Quantitative High-Throughput drug screen in 47 multiple myeloma cell lines against the NCATS MIPE library collection: MM1S_ATCC cell viability assay (AID 1918980); note: nearly all actives have a fitted effect of over 45% in size
How it was run: as §5

[14] = Quantitative High-Throughput drug screen in 47 multiple myeloma cell lines against the NCATS MIPE library collection: MM1R_ATCC cell viability assay (AID 1918981); note: nearly all actives have a fitted effect of over 35% in size
How it was run: as §5

[15] = Quantitative High-Throughput drug screen in 47 multiple myeloma cell lines against the NCATS MIPE library collection: LP1_DSMZ cell viability assay (AID 1918982); note: nearly all actives have a fitted effect of over 35% in size
How it was run: as §5

[16] = Quantitative High-Throughput drug screen in 47 multiple myeloma cell lines against the NCATS MIPE library collection: INA6_PLB cell viability assay (AID 1918965; note: nearly all actives have a fitted effect of over 55% in size)
How it was run: as §4

[17] = Quantitative High-Throughput drug screen in 47 multiple myeloma cell lines against the NCATS MIPE library collection: KMS21BM_JCRB cell viability assay (AID 1918974); conditions: ATP luminescence, 48 h; viability: at 45.8 µM (top of the series) unless noted
How it was run: as §2

[18] = Quantitative High-Throughput drug screen in 47 multiple myeloma cell lines against the NCATS MIPE library collection: KMS26_JCRB cell viability assay (AID 1918975); note: nearly all actives have a fitted effect of over 45% in size
How it was run: as §3

[19] = Quantitative High-Throughput drug screen in 47 multiple myeloma cell lines against the NCATS MIPE library collection: MMM1_PLB cell viability assay (AID 1918976); note: nearly all actives have a fitted effect of over 35% in size
How it was run: as §5

[20] = Quantitative High-Throughput drug screen in 47 multiple myeloma cell lines against the NCATS MIPE library collection: MOLP8_DSMZ cell viability assay (AID 1918977); note: nearly all actives have a fitted effect of over 45% in size
How it was run: as §5

Measured: Potency
Potency is the fitted concentration of half-maximal effect.

CCN(CC)CCCCNc1ncc2cc(-c3cc(OC)cc(OC)c3)c(NC(=O)NC(C)(C)C)nc2n1
inactive: [12]
active: [1] 9.35 µM | [2] 23.5 µM | [3] 20.9 µM | [4] 20.9 µM | [5] 23.5 µM | [6] 10.5 µM | [7] 16.6 µM | [8] 18.7 µM | [9] 16.6 µM | [10] 7.43 µM | [11] 11.8 µM | [13] 20.9 µM | [14] 23.5 µM | [15] 16.6 µM

Nc1cc(C(F)(F)F)c(-c2cc(N3CCOCC3)nc(N3CCOCC3)n2)cn1
active: [1] 1.05 µM | [2] 0.743 µM | [3] 0.0469 µM | [16] 1.32 µM | [5] 0.743 µM | [6] 0.743 µM | [7] 0.209 µM | [9] 0.418 µM | [10] 1.18 µM | [17] 0.418 µM | [18] 2.09 µM | [19] 0.526 µM | [20] 1.05 µM | [11] 0.209 µM | [12] 0.469 µM | [13] 0.235 µM | [14] 1.18 µM

CC(C)c1cnn2c(NCc3ccccc3)cc(N[C@@H](CO)[C@H](O)CO)nc12
active: [1] 0.148 µM | [2] 0.235 µM | [3] 0.132 µM | [16] 0.166 µM | [5] 0.296 µM | [6] 0.235 µM | [7] 0.209 µM | [8] 0.332 µM | [10] 0.235 µM | [18] 0.296 µM | [20] 0.166 µM | [11] 0.166 µM | [12] 0.418 µM | [14] 0.235 µM

CC(C)[C@H](C(=O)Nc1ccc(C(=O)NO)cc1)c1ccccc1
active: [1] 1.32 µM | [2] 1.48 µM | [3] 0.332 µM | [4] 0.662 µM | [5] 1.05 µM | [6] 0.418 µM | [7] 2.09 µM | [9] 0.526 µM | [10] 0.833 µM | [17] 0.105 µM | [18] 3.32 µM | [20] 0.526 µM | [11] 0.526 µM | [12] 1.18 µM | [14] 0.526 µM

Nc1ncnc2c1c(-c1cccc(OCc3ccccc3)c1)cn2C1CC(CN2CCCC2)C1 (stereo not given)
active: [1] 5.26 µM | [2] 0.0833 µM | [3] 0.296 µM | [16] 6.62 µM | [5] 16.6 µM | [6] 0.148 µM | [7] 18.7 µM | [8] 23.5 µM | [9] 9.35 µM | [10] 0.132 µM | [18] 4.69 µM | [20] 16.6 µM | [11] 0.0833 µM | [12] 10.5 µM | [13] 1.87 µM | [14] 1.66 µM | [15] 5.9 µM

OCc1ccc(-c2ccc(-c3ccc(CO)s3)o2)s1
inactive: [3]
active: [1] 6.62 µM | [2] 16.6 µM | [16] 2.64 µM | [5] 16.6 µM | [6] 3.72 µM | [7] 0.0118 µM | [8] 23.5 µM | [10] 1.87 µM | [18] 11.8 µM | [19] 3.72 µM | [20] 20.9 µM | [11] 2.64 µM | [12] 23.5 µM | [14] 3.72 µM

CCN1CCN(CC(=O)Nc2ccc(-c3cccc4c(=O)cc(N5CCOCC5)oc34)c3sc4ccccc4c23)CC1
active: [1] 0.0526 µM | [2] 1.18 µM | [3] 0.469 µM | [4] 3.72 µM | [5] 6.62 µM | [6] 0.264 µM | [7] 0.418 µM | [8] 1.05 µM | [9] 2.35 µM | [10] 1.18 µM | [18] 1.32 µM | [19] 2.35 µM | [20] 0.526 µM | [11] 0.187 µM | [12] 5.9 µM | [13] 7.43 µM | [14] 1.48 µM | [15] 1.48 µM

Nc1ccccc1NC(=O)c1ccc(CNC(=O)OCc2cccnc2)cc1
active: [1] 4.18 µM | [2] 2.96 µM | [3] 1.48 µM | [16] 0.418 µM | [5] 2.35 µM | [6] 0.833 µM | [7] 0.526 µM | [8] 1.32 µM | [9] 0.743 µM | [10] 0.526 µM | [17] 0.469 µM | [18] 4.69 µM | [20] 1.48 µM | [11] 1.32 µM | [12] 4.69 µM | [13] 0.935 µM | [14] 0.833 µM

Cc1cn2c(-c3cn[nH]c3)cnc2c(Nc2ccc(C(=O)N3CCNCC3)cc2F)n1
active: [1] 16.6 µM | [2] 23.5 µM | [3] 2.09 µM | [16] 16.6 µM | [6] 18.7 µM | [8] 14.8 µM | [9] 5.26 µM | [10] 18.7 µM | [18] 16.6 µM | [19] 14.8 µM | [13] 4.69 µM | [14] 20.9 µM
